Assay [1] addresses Tumor necrosis factor receptor superfamily member 10B (Homo sapiens) (UniProt O14763). The experiment in a line: viability loss of caspase-8 NB7 cells with TRAIL – with/without TRAIL, luminescence panel, confirmation (AID 651596). Conditions: NB7 neuroblastoma + caspase-8, TRAIL sensitization, NB7 Caspase-8, with TRAIL, mean of runs, at 10 µM, stronger effect = higher value.
Assay in assay [2]: as above
As to conditions: NB7 neuroblastoma + caspase-8, without TRAIL, NB7 Caspase-8, without TRAIL, mean of runs, at 10 µM.

Assay [3] deals with Tumor necrosis factor receptor superfamily member 10B (Homo sapiens) (UniProt O14763). The experiment in a line: compound enhancement of TRAIL-induced cell killing – NB7 cells plus caspase-8, luminescence, panel, dose response (AID 652002). Conditions: NB7 neuroblastoma +caspase-8, TRAIL sensitization, luminescence viability, NB7+Caspase-8, with TRAIL, run 1; at 12.5 µM (top of the series).

For assay [4] the target is unchanged. Described as above. As to conditions: NB7 neuroblastoma +caspase-8, TRAIL sensitization, luminescence viability, NB7+Caspase-8, with TRAIL, run 2; at 12.5 µM (top of the series).
Assay in assay [5]: as above
Conditions: NB7 neuroblastoma +caspase-8, no TRAIL, compound-alone cytotoxicity counter-screen, luminescence viability, NB7+Caspase-8, run 1; at 12.5 µM (top of the series).

Assay in assay [6]: as above
As to conditions: NB7 neuroblastoma +caspase-8, no TRAIL, compound-alone cytotoxicity counter-screen, luminescence viability, NB7+Caspase-8, run 2; at 12.5 µM (top of the series). On the technique in general: Counterscreens check selectivity or assay interference.

Tumor necrosis factor receptor superfamily member 10B (Homo sapiens), sequence (O14763 whole entry, looked up): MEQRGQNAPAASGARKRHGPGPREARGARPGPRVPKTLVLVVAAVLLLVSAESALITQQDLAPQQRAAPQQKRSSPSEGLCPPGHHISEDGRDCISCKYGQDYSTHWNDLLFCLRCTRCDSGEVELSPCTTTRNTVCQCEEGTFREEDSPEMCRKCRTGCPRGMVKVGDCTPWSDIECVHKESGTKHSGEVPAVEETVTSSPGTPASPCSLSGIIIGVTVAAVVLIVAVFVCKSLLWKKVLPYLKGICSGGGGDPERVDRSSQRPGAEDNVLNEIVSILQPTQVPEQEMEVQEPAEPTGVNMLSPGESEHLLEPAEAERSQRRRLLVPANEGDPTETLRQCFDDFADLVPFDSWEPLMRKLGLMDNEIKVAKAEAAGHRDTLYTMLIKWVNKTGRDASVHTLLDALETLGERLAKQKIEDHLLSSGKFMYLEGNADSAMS

Regarding `CN(C)C(=O)O/N=C(\N)COc1ccc(C(C)(C)C)cc1`, the activity came to 96.8% in assay [1] and 98.2% in assay [2].
Turning to `CN(C)C(=O)Oc1ccc(-c2cn3cc(Cl)ccc3n2)cc1`, the activity in assay [1] was found to be 80%; in assay [2] it was 85.6%.
As to `CCOC(=O)[C@]12Cc3cc4ccccc4cc3[C@H]1N(Cc1ccccc1)C(=O)c1ccccc12`, the figures for the activity in assay [1] and in assay [2] were 52.8% and 54.6%, respectively. Further, the activity, % sensitization in assay [3] turned out to be 18.4%; in assay [4] it was 31.7%; in assay [5] it was 6.91%; in assay [6], 3.45%.
`CC(=O)OCC12CC(OC(=O)CC(C)C)C(C)=CC1OC1C(O)C(OC(C)=O)C2(C)C12CO2` (centres undefined): the activity worked out at 93% in assay [1] and 97.6% in assay [2].
With `CCOC(=O)[C@]12Cc3cc4ccccc4cc3[C@H]1N(Cc1ccccc1)C(=O)c1cc(OC)ccc12`, the activity came to 46.5% in assay [1] and 53.2% in assay [2]. Moreover, the activity, % sensitization in assay [3] amounted to 23.8%; in assay [4], 23.6%; in assay [5], 7.37%; in assay [6] it was 2.99%.
As for `C[C@@H]1O[C@@H](O[C@@H]2C=C3CC[C@@H]4C(CC[C@]5(C)[C@@H](c6ccc(=O)oc6)CC[C@]45O)[C@@]3(C)CC2)[C@H](O)[C@H](O)[C@H]1O` (some centres undefined), the activity in assay [1] came to 82.4%; in assay [2], 91.5%.
In the case of `CC1=CC2OC3CC4OC(=O)C=CC=CC(C(C)O)OCC(O)C5(C)OC5C(=O)OCC2(CC1O)C4(C)C31CO1` (centres undefined), the activity is 93% in assay [1] and 98.3% in assay [2].
Take `CCCC1(CCC)C(=O)NC(=NCc2ccccc2)NC1=O`: the activity amounted to 51.6% in assay [1] and 20.8% in assay [2]. Besides, the activity, % sensitization in assay [3] was -11.1%; in assay [4] it was 5.29%; in assay [5], -4.21%; in assay [6], -22.9%.
As for `CC(=O)OC1C(=O)OCC23CCC4(C)OC4C2OC2CC(OC(=O)C=CC=CC(=O)OCCC1C)C3(C)C21CO1` (centres undefined), the activity in assay [1] is 89.6%; in assay [2], 92.9%.
For `Cc1ccccc1-[n+]1c(-c2ccccc2)cc(-c2ccccc2)cc1-c1ccccc1`, in that order: 75.7% and 64.1%.
Consider `CC12CCC3C(CCC4(O)CC(O)CCC34C=O)C1(O)CCC2C1=CC(=O)OC1` (centres undefined), for which the activity in assay [1] was determined as 82.5%; in assay [2] it was 85.2%.

Values taken from PubChem BioAssay.
